PubChem BioAssay AID588758 (Vanderbilt Specialized Chemistry Center, 2011)
Calls of active or inactive are those of the source.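 Rule for the calls: active = compound cutting binding or function at one or more panel targets by over half; inactive = the rest.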

Assay: radioligand displacement at CNS targets panel – biochemical, Ricerca panel, percent inhibition, selectivity assay for M4 PAM project, profiling panel (AID 588758)
Conditions: Ricerca radioligand binding panel, % inhibition, at 10 µM, stronger effect = higher value

SMILES: Cc1nc2sc(C(=O)NCc3ccncc3)c(N)c2c(C)c1Cl
- inhibition (GABA-A flunitrazepam site binding): 64%
- inhibition: 79% (active)
- inhibition (measured here: 5-HT2B receptor binding): 74%
- inhibition (measured here: 5-HT3 receptor binding): 35%
- inhibition (measured here: Adenosine A3 binding): 40%
- inhibition (measured here: Adrenergic beta2 binding): 36%
- inhibition (measured here: GABA-B 1A binding): 25%
- inhibition (measured here: Muscarinic M1 binding): 9%
- inhibition (measured here: Muscarinic M2 binding): 10%
- inhibition (measured here: Muscarinic M3 binding): 14%
- inhibition (measured here: Norepinephrine transporter binding): 35%
- inhibition (measured here: Serotonin transporter binding): 3%
- inhibition (measured here: hERG channel binding): 12%
